Source: PubChem BioAssay (NCATS)
Inconclusive results are not listed. Calls of active or inactive are those of the source. The call rests on the fitted dose curve; in most records, active means well fitted curve in the direction sought with a large enough effect; inconclusive means small, poorly fitted or top-dose-only effect, or another doubt; inactive means no such curve, though single readings can be large; an effect the other way counts as inactive or inconclusive.

Assays:
[1] = biological target: Voltage-gated inwardly rectifying potassium channel KCNH2 (Homo sapiens) (UniProt Q12809); assay: qHTS Assay for Small Molecule Inhibitors of the Human hERG Channel Activity (AID 588834); conditions: U2OS BacMam hERG, FluxOR thallium flux fluorescence; series mostly up to 46.1 µM;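 further: U2OS cells transduced with hERG by BacMam; top concentration of the series differs between compounds; lower thallium flux fluorescence means stronger hERG block; nearly all actives have a fitted effect of over 50% in size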
Chain of Voltage-gated inwardly rectifying potassium channel KCNH2 (Homo sapiens) (Q12809 whole entry, looked up): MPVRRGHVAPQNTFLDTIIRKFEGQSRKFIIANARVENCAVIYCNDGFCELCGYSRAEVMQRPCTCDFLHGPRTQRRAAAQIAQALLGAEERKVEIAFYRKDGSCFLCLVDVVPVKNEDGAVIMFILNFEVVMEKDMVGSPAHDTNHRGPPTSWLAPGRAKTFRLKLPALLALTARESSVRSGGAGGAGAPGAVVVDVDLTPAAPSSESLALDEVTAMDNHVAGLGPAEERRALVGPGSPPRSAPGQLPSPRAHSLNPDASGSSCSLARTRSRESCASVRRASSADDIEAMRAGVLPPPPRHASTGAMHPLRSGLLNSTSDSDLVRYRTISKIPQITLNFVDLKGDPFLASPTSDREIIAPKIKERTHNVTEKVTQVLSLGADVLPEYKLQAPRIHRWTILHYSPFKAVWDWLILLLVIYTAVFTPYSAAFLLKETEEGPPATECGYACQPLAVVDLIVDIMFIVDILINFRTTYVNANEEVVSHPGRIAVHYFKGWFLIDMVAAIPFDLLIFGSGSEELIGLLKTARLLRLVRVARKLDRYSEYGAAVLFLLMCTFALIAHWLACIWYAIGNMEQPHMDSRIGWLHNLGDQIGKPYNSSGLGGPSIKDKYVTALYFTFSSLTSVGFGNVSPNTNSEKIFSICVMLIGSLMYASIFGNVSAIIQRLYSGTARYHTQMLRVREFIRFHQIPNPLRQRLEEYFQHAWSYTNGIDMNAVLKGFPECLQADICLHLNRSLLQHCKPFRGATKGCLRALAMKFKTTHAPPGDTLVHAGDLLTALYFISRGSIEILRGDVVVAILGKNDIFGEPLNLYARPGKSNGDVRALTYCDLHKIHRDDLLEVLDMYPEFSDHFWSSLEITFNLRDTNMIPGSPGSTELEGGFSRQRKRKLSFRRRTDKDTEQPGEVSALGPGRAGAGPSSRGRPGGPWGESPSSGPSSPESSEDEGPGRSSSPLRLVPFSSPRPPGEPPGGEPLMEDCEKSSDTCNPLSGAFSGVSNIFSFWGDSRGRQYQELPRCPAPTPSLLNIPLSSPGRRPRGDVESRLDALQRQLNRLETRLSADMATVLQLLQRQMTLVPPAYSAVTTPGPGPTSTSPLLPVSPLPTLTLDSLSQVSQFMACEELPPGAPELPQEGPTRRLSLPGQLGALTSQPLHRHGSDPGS
Outline: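 Cells were infected with hERG-BacMam virus for 4 hrs at room temperature, grown overnight, then seeded at 2000/well. After dye loading and roughly 10 min compound treatment, thallium influx was triggered and fluorescence recorded.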

[2] = biological target: Luciferin 4-monooxygenase (Photinus pyralis) (UniProt P08659); assay: Biochemical firefly luciferase enzyme assay for NPC (AID 624030);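 further: purified P. pyralis luciferase at 10 nM with luciferin and ATP substrate; nearly all actives have a fitted effect of over 70% in size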; conditions: purified P. pyralis luciferase, luminescence, 5 min; series mostly up to 58.6 µM
Chain of Luciferin 4-monooxygenase (Photinus pyralis) (P08659 whole entry, looked up): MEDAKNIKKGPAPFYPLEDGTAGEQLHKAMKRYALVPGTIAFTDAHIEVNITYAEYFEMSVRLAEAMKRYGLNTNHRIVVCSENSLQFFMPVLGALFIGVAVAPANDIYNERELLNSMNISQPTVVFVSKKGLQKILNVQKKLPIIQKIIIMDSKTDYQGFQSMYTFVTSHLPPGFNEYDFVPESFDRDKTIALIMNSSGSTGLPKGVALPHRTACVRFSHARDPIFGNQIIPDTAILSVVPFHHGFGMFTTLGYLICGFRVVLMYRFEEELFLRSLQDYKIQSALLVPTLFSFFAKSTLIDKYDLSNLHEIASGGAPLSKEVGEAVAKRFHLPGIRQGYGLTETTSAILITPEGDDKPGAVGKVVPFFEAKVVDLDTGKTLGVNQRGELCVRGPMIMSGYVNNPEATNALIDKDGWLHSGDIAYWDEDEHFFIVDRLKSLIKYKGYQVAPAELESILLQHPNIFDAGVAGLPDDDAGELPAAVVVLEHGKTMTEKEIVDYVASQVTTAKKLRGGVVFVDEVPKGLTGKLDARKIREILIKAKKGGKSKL
Outline: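 Counter-screen for direct inhibition of the luciferase enzyme by approved-drug library compounds, run at 10 nM enzyme in 50 mM Tris acetate (final). Luminescence was read within 5 min of enzyme-buffer addition and normalized to PTC124 versus DMSO (0%).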

[3] = S16 Schwann cell viability assay (CellTiter-Glo assay) (AID 624031); conditions: S16 rat Schwann cells viability, 24 h; series mostly up to 57.5 µM;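 further: cellular ATP luminescence as a viability measure; nearly all actives have a fitted effect of over 70% in size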
Outline: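 Native S16 rat Schwann cells, 500-750 cells/well in DMEM with 10% FBS, dosed with compound after overnight culture and incubated 24h at 37 degree Celsius/5% CO2. Viability by CellTiter-Glo luminescence; % activity normalized to no-cell wells and DMSO-treated cells.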

[4] = S16 Schwann cell PMP22 intronic element firefly luciferase assay (AID 624032); conditions: S16 rat Schwann cells, PMP22 element FLuc, 24 h; series mostly up to 57.5 µM; further: nearly all actives have a fitted effect of over 30% in size
Outline: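 Rat S16 Schwann cells stably carrying a PMP22 intronic element-driven Fluc reporter were seeded overnight, then exposed to compounds for 24 h at 37 °C. Luminescence was normalized to PTC124 (positive control) and DMSO (0% activity).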

Measured: Potency

CCOC(=O)[C@H](CCc1ccccc1)N[C@@H](C)C(=O)N1C(=O)N(C)C[C@H]1C(=O)O
inactive: all assays above

C[C@H]1O[C@@H](n2cc(F)c(=O)[nH]c2=O)[C@H](O)[C@@H]1O
inactive: all assays above

Cc1ncc(COP(=O)(O)O)c(C=O)c1O
inactive: all assays above

NCC(=O)CCC(=O)O
inactive: all assays above

COc1ccc(S(=O)(=O)Nc2nnc(CC(C)C)s2)cc1
inactive: all assays above

CCCOC(=O)c1ccccc1
inactive: all assays above

CC(=O)CCC(=O)O
inactive: all assays above

CCC(=O)c1ccc(O)cc1
inactive: [1] | [2] | [3]

COc1cc(C(=O)N2CCOCC2)cc(OC)c1OC
inactive: all assays above

COc1cc2[nH]c(=O)[nH]c(=O)c2cc1OC
inactive: all assays above

O=C(O)c1ccccc1-c1ccc(C(F)(F)F)cc1
inactive: all assays above

O=C(O)CN1C(=O)c2cccc3cccc(c23)C1=O
inactive: all assays above

CCCCc1ncc(/C=C(\Cc2cccs2)C(=O)O)n1Cc1ccc(C(=O)O)cc1
inactive: all assays above

NC(CSCC(=O)O)C(=O)O (stereo not drawn)
inactive: all assays above

Oc1cn2c(n1)Nc1ccc(Cl)c(Cl)c1C2
inactive: [1] | [2] | [3]
